# Assay results published in the supplement of paper PMC8728848.
# About 410 targets per protein were measured; listed, in parts, are those with the strongest signals and a random draw of the rest.
# B1: SAOUHSC 00176 (Staphylococcus aureus) (protein)
# chain: MSKILKCITLAVVMLLIVTACGPNRSKEDIDKALNKDNSKDKPNQLTMWVDGDKQMAFYKKITDQYTKKTGIKVKLVNIGQNDQLENISLDAPAGKGPDIFFLAHDNTGSAYLQGLAAEIKLSKDELKGFNKQALKAMNYDNKQLALPAIVETTALFYNKKLVKNAPQTLEEVEANAAKLTDSKKKQYGMLFDAKNFYFNYPFLFGNDDYIFKKNGSEYDIHQLGLNSKHVVKNAERLQKWYDKGYLPKAATHDVMIGLFKEGKVGQFVTGPWNINEYQETFGKDLGVTTLPTDGGKPMKPFLGVRGWYLSEYSKHKYWAKDLMLYITSKDTLQKYTDEMSEITGRVDVKSSNPNLKVFEKQARHAEPMPNIPEMRQVWEPMGNASIFISNGKNPKQALDEATNDITQNIKILHPSQNDKKGD
# Key:
# Assay in all cases: glycan array binding signal (z-score within array); higher = stronger binding
# Conditions in all cases: glycan notation: IUPAC condensed, linker removed
# [1] = biological target: GlcNAc(b1-3)Gal(b1-4)GlcNAc(b1-2)Man(a1-3)[GlcNAc(b1-3)Gal(b1-4)GlcNAc(b1-2)Man(a1-6)]Man(b1-4)GlcNAc(b1-4)GlcNAc
# How it was run: (§1)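 Arrays were curated from the Consortium for Functional Glycomics database, 3228 in total, and kept only where the protein sequence was available. Binding is expressed as a within-array Z-score. This score was averaged across arrays of the same protein sequence at different concentrations or buffers and across linkers, and negative values can be read as non-binding.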
# [2] = biological target: GlcNAc(b1-3)Gal(b1-4)GlcNAc(b1-3)Gal(b1-4)GlcNAc(b1-2)[GlcNAc(b1-3)Gal(b1-4)GlcNAc(b1-3)Gal(b1-4)GlcNAc(b1-6)]Man(a1-6)[GlcNAc(b1-3)Gal(b1-4)GlcNAc(b1-3)Gal(b1-4)GlcNAc(b1-2)Man(a1-3)]Man(b1-4)GlcNAc(b1-4)[Fuc(a1-6)]GlcNAc
# How it was run: as §1
# [3] = biological target: GlcNAc(b1-3)Gal(b1-4)GlcNAc(b1-3)[GlcNAc(b1-3)Gal(b1-4)GlcNAc(b1-3)]GalNAc
# How it was run: as §1
# [4] = biological target: GlcNAc(b1-3)[GlcNAc(b1-6)]GalNAc
# How it was run: as §1
# [5] = biological target: GlcNAc(b1-6)Gal(b1-4)GlcNAc
# How it was run: as §1
# Kdn(a2-3)Gal(b1-3)GalNAc = biological target: Kdn(a2-3)Gal(b1-3)GalNAc
# How it was run: as §1
# Kdn(a2-3)Gal(b1-4)GlcNAc = biological target: Kdn(a2-3)Gal(b1-4)GlcNAc
# How it was run: as §1
# [6] = biological target: Man(a1-2)Man(a1-3)[Man(a1-6)]Man(a1-6)[Man(a1-2)Man(a1-3)]Man(b1-4)GlcNAc(b1-4)GlcNAc
# How it was run: as §1
# Neu5Ac(a2-3)Gal = biological target: Neu5Ac(a2-3)Gal
# How it was run: as §1
# [7] = biological target: Neu5Ac(a2-3)Gal(b1-3)GlcNAc(b1-2)Man(a1-3)[Neu5Ac(a2-3)Gal(b1-3)GlcNAc(b1-2)Man(a1-6)]Man(b1-4)GlcNAc(b1-4)GlcNAc
# How it was run: as §1
# [8] = biological target: Neu5Ac(a2-3)Gal(b1-3)GlcNAc(b1-3)Gal(b1-3)GlcNAc
# How it was run: as §1
# [9] = biological target: Neu5Ac(a2-3)Gal(b1-3)[Fuc(a1-4)]GlcNAc
# How it was run: as §1
# [10] = biological target: Neu5Ac(a2-3)Gal(b1-4)GlcNAc(b1-2)Man
# How it was run: as §1
# [11] = biological target: Neu5Ac(a2-3)Gal(b1-4)GlcNAc(b1-2)[Neu5Ac(a2-3)Gal(b1-4)GlcNAc(b1-4)]Man(a1-3)[GlcNAc(b1-4)][Neu5Ac(a2-3)Gal(b1-4)GlcNAc(b1-2)[Neu5Ac(a2-3)Gal(b1-4)GlcNAc(b1-6)]Man(a1-6)]Man(b1-4)GlcNAc(b1-4)GlcNAc
# How it was run: as §1
# [12] = biological target: Neu5Ac(a2-3)Gal(b1-4)GlcNAc(b1-3)Gal(b1-3)GlcNAc
# How it was run: as §1
# [13] = biological target: Neu5Ac(a2-3)Gal(b1-4)GlcNAc(b1-3)Gal(b1-4)GlcNAc
# How it was run: as §1
# [14] = biological target: Neu5Ac(a2-3)Gal(b1-4)GlcNAc(b1-3)Gal(b1-4)[Fuc(a1-3)]GlcNAc
# How it was run: as §1
# [15] = biological target: Neu5Ac(a2-3)Gal(b1-4)GlcNAc6S
# How it was run: as §1
# [16] = biological target: Neu5Ac(a2-3)Gal(b1-4)[Fuc(a1-3)]GlcNAc
# How it was run: as §1
# [17] = biological target: Neu5Ac(a2-3)GalNAc(b1-4)GlcNAc
# How it was run: as §1
# [18] = biological target: Neu5Ac(a2-6)Gal(b1-4)GlcNAc
# How it was run: as §1
# [19] = biological target: Neu5Ac(a2-6)Gal(b1-4)GlcNAc(b1-2)Man(a1-3)[Neu5Ac(a2-3)Gal(b1-4)GlcNAc(b1-2)Man(a1-6)]Man(b1-4)GlcNAc(b1-4)GlcNAc
# How it was run: as §1
# [20] = biological target: Neu5Ac(a2-6)Gal(b1-4)GlcNAc(b1-3)Gal(b1-3)GlcNAc
# How it was run: as §1
# [21] = biological target: Neu5Ac(a2-6)Gal(b1-4)GlcNAc(b1-3)Gal(b1-4)GlcNAc(b1-3)Gal(b1-4)GlcNAc(b1-2)Man(a1-3)[Neu5Ac(a2-6)Gal(b1-4)GlcNAc(b1-3)Gal(b1-4)GlcNAc(b1-3)Gal(b1-4)GlcNAc(b1-2)Man(a1-6)]GalNAc
# How it was run: as §1
# [22] = biological target: Neu5Ac(a2-6)GlcNAc(b1-4)GlcNAc(b1-4)GlcNAc
# How it was run: as §1
# Neu5Ac(a2-8)Neu5Ac = biological target: Neu5Ac(a2-8)Neu5Ac
# How it was run: as §1
# [23] = biological target: Neu5Ac(a2-8)Neu5Ac(a2-8)Neu5Ac
# How it was run: as §1
binder,measurement,setting,value
B1,glycan array binding signal (z-score),[1],-0.101
same,glycan array binding signal (z-score),[2],-0.059
same,glycan array binding signal (z-score),[3],-0.02
same,glycan array binding signal (z-score),[4],-0.149
same,glycan array binding signal (z-score),[5],-0.124
same,glycan array binding signal (z-score),Kdn(a2-3)Gal(b1-3)GalNAc,-0.129
same,glycan array binding signal (z-score),Kdn(a2-3)Gal(b1-4)GlcNAc,-0.143
same,glycan array binding signal (z-score),[6],-0.172
same,glycan array binding signal (z-score),Neu5Ac(a2-3)Gal,-0.179
same,glycan array binding signal (z-score),[7],1.08
same,glycan array binding signal (z-score),[8],-0.055
same,glycan array binding signal (z-score),[9],-0.157
same,glycan array binding signal (z-score),[10],0.473
same,glycan array binding signal (z-score),[11],-0.073
same,glycan array binding signal (z-score),[12],-0.09
same,glycan array binding signal (z-score),[13],0.002
same,glycan array binding signal (z-score),[14],-0.015
same,glycan array binding signal (z-score),[15],-0.027
same,glycan array binding signal (z-score),[16],-0.132
same,glycan array binding signal (z-score),[17],-0.141
same,glycan array binding signal (z-score),[18],-0.148
same,glycan array binding signal (z-score),[19],-0.114
same,glycan array binding signal (z-score),[20],-0.079
same,glycan array binding signal (z-score),[21],0.358
same,glycan array binding signal (z-score),[22],2.56
same,glycan array binding signal (z-score),Neu5Ac(a2-8)Neu5Ac,-0.022
same,glycan array binding signal (z-score),[23],-0.055
